Test results as given in article PMC4336329 (PLoS ONE, 2015).
In all, about 310,000 compounds went through this assay and about 14,000 (4.5%) showed an effect of 50% or more. Effects have a minus sign here. Only a selection was taken, and strong results are over-represented in it overall.

target: human ether-à-go-go-related gene (hERG) potassium channel (human, UniProt Q12809); experiment: primary screen, population patch clamp on CHO cells stably expressing hERG; higher = less effect of the substance
Sequence (Q12809 whole entry, looked up): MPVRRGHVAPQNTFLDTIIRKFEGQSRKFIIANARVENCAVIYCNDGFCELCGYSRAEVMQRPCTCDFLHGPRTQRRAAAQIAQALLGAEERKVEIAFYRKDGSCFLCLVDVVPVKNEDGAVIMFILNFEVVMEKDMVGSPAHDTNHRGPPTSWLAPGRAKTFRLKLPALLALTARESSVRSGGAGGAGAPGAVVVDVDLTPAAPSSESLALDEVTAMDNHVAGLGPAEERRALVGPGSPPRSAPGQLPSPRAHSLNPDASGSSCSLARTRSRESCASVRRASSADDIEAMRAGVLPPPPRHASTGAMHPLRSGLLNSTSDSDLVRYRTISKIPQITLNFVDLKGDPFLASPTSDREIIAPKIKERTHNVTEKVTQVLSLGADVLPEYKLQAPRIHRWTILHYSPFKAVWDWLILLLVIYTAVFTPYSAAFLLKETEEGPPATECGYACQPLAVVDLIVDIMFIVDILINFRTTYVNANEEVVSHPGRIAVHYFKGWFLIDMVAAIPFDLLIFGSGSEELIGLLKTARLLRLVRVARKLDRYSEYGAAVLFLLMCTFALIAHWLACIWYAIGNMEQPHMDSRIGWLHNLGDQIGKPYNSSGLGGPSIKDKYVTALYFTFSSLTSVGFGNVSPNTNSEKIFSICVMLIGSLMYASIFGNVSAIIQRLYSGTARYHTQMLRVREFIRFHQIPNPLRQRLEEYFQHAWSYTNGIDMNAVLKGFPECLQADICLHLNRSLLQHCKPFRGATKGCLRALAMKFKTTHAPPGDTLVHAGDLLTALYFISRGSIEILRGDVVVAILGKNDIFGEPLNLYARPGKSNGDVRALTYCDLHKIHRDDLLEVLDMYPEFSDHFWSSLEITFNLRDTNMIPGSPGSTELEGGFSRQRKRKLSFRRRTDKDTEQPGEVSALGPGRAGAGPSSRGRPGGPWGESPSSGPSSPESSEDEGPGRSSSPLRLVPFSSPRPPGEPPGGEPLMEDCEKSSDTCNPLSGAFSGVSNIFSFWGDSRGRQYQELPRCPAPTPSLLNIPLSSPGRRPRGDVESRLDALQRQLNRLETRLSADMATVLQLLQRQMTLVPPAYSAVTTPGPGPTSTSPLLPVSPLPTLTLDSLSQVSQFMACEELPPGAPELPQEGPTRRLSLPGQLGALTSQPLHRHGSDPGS
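Also: peak tail current of the secondary pulse compared with the same well before compound.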

SMILES | hERG current change (%, negative = inhibition) at 10uM [%]
Cl.c1ccc(CN2CCC3(CCCc4ccccc43)CC2)cc1 | -69.6
O=C(CSc1nnc(-c2cccnc2)n1Cc1ccco1)c1ccc(Br)cc1 | -63.8
O=C(c1ccccc1F)N1CCC2(CC1)OCCO2 | 30.8
COc1ccc(/C=C/C(=O)N(Cc2cccs2)C2CCS(=O)(=O)C2)cc1 (stereo not shown) | -48.6
COc1ccccc1NC(=O)CN1CCN(CC(=O)Nc2ccc(OC)c(OC)c2)CC1 | -24.4
C=C(C)c1cccc(C(C)(C)NC(=O)N2CCN(c3ccccc3OC)CC2)c1 | 4.28
Cc1cccc(C)c1NC(=O)CN(C)S(=O)(=O)c1ccc(-c2ccc(=O)[nH]n2)s1 | -51.7
Cc1sc2nc(CN3CCCCC3)nc(Nc3ccc4c(c3)OCCO4)c2c1C | -85.8
CC[N+](CC)(CC#Cc1ccccc1)CC(=O)c1ccc(Cl)cc1 | -60.3
NS(=O)(=O)c1ccc(CCNC(=O)C2CCN(S(=O)(=O)c3cnc[nH]3)CC2)cc1 | -2.97
CS(=O)(=O)N(CC(=O)N1CCOCC1)c1cccc([N+](=O)[O-])c1 | 6.28
O=C(CSc1nnc(SCc2ccc(F)cc2)s1)Nc1ccc(C(=O)O)cc1 | 18.6
COc1ccc2[nH]c3c(c2c1)CCN1C(=O)N([C@@H](C)C(=O)NCC2CCCO2)C(=O)[C@]31C (stereo partly shown) | -6.78
O=C1NCC(COc2cccc3ccccc23)O1 (stereo not shown) | 13.3
OCCC1CN(Cc2nc3c(s2)CCCC3)CCN1Cc1ccsc1 (stereo not shown) | -14.6
C#CCNc1ccncc1S(=O)(=O)NC(=O)NC(C)C.O=[N+]([O-])O | -1.14
COc1ccc(CNC(=O)CN(Cc2ccc(Cl)cc2)C(=O)c2csnn2)cc1 | -71.7
CN(CC(=O)Nc1ccccc1Cl)C(=O)c1ccc(N2CCCCCC2)c([N+](=O)[O-])c1 | -20.2
COc1ccccc1-c1c(C)nn2c(N3CCOCC3)cc(C)nc12 | 2.71
CC(C)N1CCN(Cc2cccc(-c3ccco3)c2)CC1CCO (stereo not shown) | -35.9
COc1ccc(-c2nc(CN3CCC(C(=O)NC4CC4)CC3)c(C)o2)cc1OC | -12.8
O=C(CN1CCOCC1)N/N=C/c1ccco1 | 17.1
O=C(Nc1cccc(S(=O)(=O)N2CCCC2)c1)c1ccc2ccccc2n1 | 20.9

SMILES | hERG current change (%, negative = inhibition) at 10uM [%]
O=S(=O)(NC1CCCCC1Sc1ncccn1)c1ccccc1 (stereo not shown) | -5.72
COc1ccc(-n2nc(C(=O)NCC(=O)NCCCN3CC(C)CC(C)C3)c3ccccc3c2=O)cc1 (stereo not shown) | -37.2
Cc1ccc(C(=O)C2CCN(CC(=O)Nc3ccc(N(C)C)cc3)CC2)cc1 | -36.4
O=C(NC(=S)Nc1ccc(N2CCOCC2)cc1)c1cncc(Br)c1 | 19.5
Cc1ccc(CC(=O)Nc2ccc(S(=O)(=O)Nc3nccc(C)n3)cc2)cc1 | 1.2
COc1ccc(CN2CCC(Cc3ccccc3)CC2)c(C)c1C | -23
O=C(Nc1c2c(nc3ccccc13)CCCC2)c1ccccc1F | -3
O=C(Cn1ncc(N2CCCC2)c(Cl)c1=O)c1ccc(Cl)cc1 | -21.2
CC(=O)Nc1ccc(S(=O)(=O)NC2(C(F)(F)F)NC(=O)N(C3CCCCC3)C2=O)cc1 (stereo not shown) | 2.87
Cc1ccccc1NS(=O)(=O)c1ccc(OCC(=O)NCc2cccnc2)cc1 | -32.8
CCOC(=O)Cn1c(=O)oc2cc(S(=O)(=O)N3CCCc4ccccc43)ccc21 | -26.9
Cn1c(SCC(=O)N2CCCC2)nc2cccnc21 | 16.9
CCOC(=O)c1c(-n2c(C)cc(C=C3C(=O)NC(=S)NC3=O)c2C)sc2c1CCCC2 | -5.55
O=[N+]([O-])/C=C1/NCCN1Cc1ccc(Cl)nc1 | -1.96
Cl.O=C(CCN1CCCCCC1)Nc1ccccc1F | -4.4
Cc1c(Cl)cccc1NC(=O)CNC(=O)c1ccc(F)cc1 | 27.4
Cc1cccc2cc(CN(Cc3ccccc3)C(=S)NCCCN(C)C)c(=O)[nH]c12 | -38
Cc1ccc(OCC(O)Cn2c(=N)n(Cc3ccccc3)c3ccccc32)cc1.Cl (stereo not shown) | -81.6
Nc1nc(NCCOCCO)nc(NCc2ccccc2)c1[N+](=O)[O-] | -1.49
O=C(COc1ccccc1)NC1CCCc2ccccc21 (stereo not shown) | -19.3
COc1ccc(S(=O)(=O)N2CCOC23CCN(S(=O)(=O)c2cc(C)ccc2OC)CC3)cc1 | 26.8
Cc1cccc(OCC(=O)Nc2ccc3c(C)cc(=O)oc3c2)c1 | 1.59
O=S(=O)(c1ccc(Cl)cc1)N1CCC(n2cnc3cc(C(F)(F)F)ccc32)CC1 | -78.4
